Compounds with a hit are over-represented: about 27% of the library has one in this group of screens.
CYP2C9 inh – blockers of cytochrome P450 2C9 activity – biochemical, luminescence, ADME assay, primary screen; AID 777, 2007; 20% of 96,000 active; P11712; inhibition, % at 5 µM; CYP2C9 Supersomes, luciferin-H conversion;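 active = blocking of liver enzyme CYP2C9 beyond about 50% at 5 µM, limit read from the data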
Target sequence (P11712 whole entry, looked up): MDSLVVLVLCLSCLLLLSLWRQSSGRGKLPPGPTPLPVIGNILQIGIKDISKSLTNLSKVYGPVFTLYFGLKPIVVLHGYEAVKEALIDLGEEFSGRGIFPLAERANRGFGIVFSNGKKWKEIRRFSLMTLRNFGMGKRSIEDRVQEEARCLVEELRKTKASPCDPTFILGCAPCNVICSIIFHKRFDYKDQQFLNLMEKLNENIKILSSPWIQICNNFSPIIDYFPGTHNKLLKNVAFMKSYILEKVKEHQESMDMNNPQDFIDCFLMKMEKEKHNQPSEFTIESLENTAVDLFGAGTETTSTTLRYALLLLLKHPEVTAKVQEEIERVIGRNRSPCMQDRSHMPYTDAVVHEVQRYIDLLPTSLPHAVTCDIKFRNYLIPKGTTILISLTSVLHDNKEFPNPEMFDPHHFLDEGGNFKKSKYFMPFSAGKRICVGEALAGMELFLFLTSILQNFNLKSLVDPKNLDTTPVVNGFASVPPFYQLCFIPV
CYP2C9 act – human CYP2C9 activators, primary screen, biochemical, luminescence. Cytochrome P450 2C9 (Homo sapiens), P11712. recombinant CYP2C9, luciferin-H conversion; active compounds read high; factor 1 = untreated enzyme, 0 = blocked. activation factor at 5 µM. 1.4% of 96,000 active. AID 1024, 2008;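 active = activation factor of 2 or more for CYP2C9 at a 5 µM dose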
CYP2C19 inh – blockers of cytochrome P450 2C19 activity – biochemical, luminescence, ADME assay, primary screen. inhibition, % at 5 µM. CYP2C19 Supersomes, luciferin-H EGE luminescence, 30 min. 21% of 96,000 active. P33261. AID 778, 2007;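 active = CYP2C19 inhibition above a set limit at 5 µM in the primary screen, cut at about 50% in these data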
sEH inh – soluble epoxide hydrolase inhibitors, primary screen, biochemical, human sEH | Bifunctional epoxide hydrolase 2 (Homo sapiens), P34913 | recombinant human sEH enzymatic activity assay | inhibition, % at 2 µM | 0.34% of 91,000 active | AID 707, 2007; in the data active = inhibition above about 80%
sEH activator – soluble epoxide hydrolase activators, primary screen, biochemical, human sEH; Bifunctional epoxide hydrolase 2 (Homo sapiens), P34913; purified human sEH enzymatic activity, activator screen; activation, % at 2 µM; 0.04% of 91,000 active; AID 717, 2007; in the data active = activation above about 37%
CYP2C19 activ – human CYP2C19 activators, primary screen, biochemical, luminescence; Cytochrome P450 2C19 (Homo sapiens), P33261; recombinant CYP2C19, luciferin-H EGE luminescence; active compounds read high; 0 = fully inhibited enzyme, 1 = untreated enzyme; activation factor at 5 µM; 96,000 tested, under 10 active;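 active = activation factor of at least 2 at 5 µM in the primary screen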
Hits are given with their value; 0 = inactive; - = no result given.

SMILES	CYP2C9 inh	CYP2C9 act	CYP2C19 inh	sEH inh	sEH activator	CYP2C19 activ
O=C(CCCn1c(=S)[nH]c2cc3c(cc2c1=O)OCO3)N1CCN(c2ncccn2)CC1	50.3	0	0	0	0	0
C=CCn1c(SCC(N)=O)nnc1-c1cccc(Br)c1	0	0	0	0	0	0
CN1c2ccccc2C(O)=C(C(=S)Nc2ccc(F)c(Cl)c2)S1(=O)=O	95.7	0	0	0	0	0
Fc1cccc(CN2CCN(c3ncccn3)CC2)c1	0	0	0	-	-	0
O=C(CCSc1nnc(-c2ccco2)o1)Nc1ccc(Cl)cc1	0	0	0	-	-	0
CN(C)CCCNc1oc(-c2cccc(Cl)c2)nc1C#N	0	0	0	0	0	0
CC(C)n1c(SCC(=O)Nc2nc3ccccc3s2)nc2c1c(=O)n(C)c(=O)n2C	-	-	-	0	0	-
CC1Cc2ccccc2N1C(=O)Cn1c(=O)oc2cc(S(=O)(=O)N3CCCCC3)ccc21 (stereo not given)	65	0	52	0	0	0
Cc1ccc(S(=O)(=O)n2nc(OC(=O)c3c(-c4ccccc4Cl)noc3C)cc2N)cc1	93.0	0	0	0	0	0
CCSCCOC(=O)C1=C(C)NC(=O)NC1c1cccc(OC)c1OC (stereo not given)	0	0	80	-	-	0
CSC1=NCCN1C(=O)C(C)(C)Oc1ccc(Cl)cc1	-	-	-	0	0	-
CC(CCc1ccccc1)NC(=O)COC(=O)C1=COCCO1 (stereo not given)	50	0	56	0	0	0
COc1ccc(C)cc1-n1nnnc1SCC1CCCCO1 (stereo not given)	73	0	100	0	0	0
C=CCNC(=O)COC(=O)COc1ccc(Cl)cc1C	0	0	0	0	0	0
COC(=O)c1ccc(C(=O)Nc2ccc3nc(-c4cccnc4)[nH]c3c2)cc1	67	0	0	0	0	0
COCc1nnc(SCC(=O)NCc2ccccc2)n1-c1ccccc1	0	0	0	0	0	0
CCCCOCP(=O)(CCCC)COCCCC	0	0	0	0	0	0
Cc1cccc(C)c1NC(=O)C(C)c1ccc(-c2ccccc2)c(F)c1 (stereo not given)	82.5	0	0	0	0	0
CCOC(=O)c1cn2cccnc2n1	0	0	0	0	0	0
CCCc1nc2cc(CC(=O)OC)ccc2o1	0	0	0	0	0	0
Cc1cc(C)c(CSc2ncc(-c3ccc([N+](=O)[O-])cc3)[nH]2)c(C)c1	65.0	0	0	0	0	0
COc1ccc(-c2oc(NC(=O)CSc3ncn[nH]3)c(C#N)c2-c2ccc(OC)cc2)cc1	70.2	0	0	0	0	0
Cc1cccc(N2CCN(C(=O)Cc3c(C(=O)O)[nH]c4ccc(Cl)cc34)CC2)c1C	87.1	0	0	0	0	0
CCOc1cc(CNCC2CCCO2)cc(Br)c1OCC(N)=O (stereo not given)	0	0	0	0	0	0
Nc1nc(SCc2ccc(Cl)cc2Cl)ns1	-	-	-	0	0	-
SMILES	CYP2C9 inh	CYP2C9 act	CYP2C19 inh	sEH inh	sEH activator	CYP2C19 activ
c1ccc(NC2=Nc3ccccc3CS2)cc1	0	0	0	0	0	0
CCc1nnc(NC(=O)C2CCCN(S(=O)(=O)c3ccccc3)C2)s1 (stereo not given)	0	0	63.9	0	0	0
COc1ccccc1NC(=S)N(CCc1nc2cc(C)c(C)cc2[nH]1)Cc1cccnc1	0	0	0	0	0	0
CCOC(=O)C1=C(CSc2nc3c(cc2C#N)CN(C)CC3)OC(N)=C(C#N)C1c1ccc(Cl)cc1 (stereo not given)	0	0	0	0	0	0
COc1ccc2ncn(-c3ccccc3)c2c1	55	0	95	0	0	0
CCn1c(SCC(=O)Nc2nc3c(s2)CCCC3)nnc1-c1ccccc1	88	0	81	0	0	0
CN(c1ccc(OCC(=O)Nc2ccc3[nH]c(=O)[nH]c3c2)cc1)S(=O)(=O)c1ccc(Cl)cc1	62	0	0	0	0	0
Cc1ccc(OCC(O)CN2CCN(c3ccccc3)CC2)cc1 (stereo not given)	0	0	0	-	-	0
N#Cc1ccccc1CSc1ccccn1	0	0	56.3	0	0	0
COc1ccc(COC(=O)NNC(=O)c2ccc(OC)cc2)cc1	-	-	-	0	0	-
CC(C)(C)NC(=O)CSc1nccn1Cc1ccccc1	0	0	0	0	0	0
O=c1c2ccccc2nc(SCc2nc3ccccc3s2)n1Cc1ccco1	54.8	0	0	0	0	0
O=C1c2ccccc2C2(c3ccccc3)NCCN12 (stereo not given)	0	0	0	-	-	0
CCC(C)(C)NC(=O)C(OC(=O)c1cc2sccc2n1C)c1ccc(OC)cc1 (stereo not given)	0	0	0	0	0	0
CCC12CCCN3CCC4(C(=C(C(=O)OC)C1)Nc1ccccc14)C32 (stereo not given)	58	0	63	0	0	0
COc1ccc(-c2cnc(N)nc2-c2ccc(OC)cc2O)cc1	0	0	0	0	0	0
O=C1c2oc3ccc(Cl)cc3c(=O)c2C(c2cccc(Br)c2)N1CCO (stereo not given)	0	0	50	0	0	0
CCn1nc(C)c(NC(=O)CCCSc2nc(-c3ccco3)cc(C(F)(F)F)n2)c1C	81	0	54	0	0	0
O=C(NCc1ccccc1)c1ccc2nc(-c3ccco3)c(-c3ccco3)nc2c1	77	0	0	0	0	0
CC(=O)c1cc(C#N)c(SCc2ccccc2)nc1C	0	0	0	0	0	0
CCn1nnnc1-c1ccc(OC)c(S(=O)(=O)Nc2ccc(C)c(C)c2)c1	62	0	0	0	0	0
Cc1ccc2nsnc2c1S(=O)(=O)N(Cc1cc2cccc(C)c2[nH]c1=O)CC1CCCO1 (stereo not given)	78.0	0	0	0	0	0
Cc1ccccc1CSCC(=O)c1c(N)n(CC(C)C)c(=O)n(C)c1=O	0	0	0	0	0	0
COc1c(C)cccc1C(=O)Nc1ccc(CN2CCOCC2)cc1	0	0	0	0	0	0
CCOC(=O)C1CCCN(c2nc3ccccc3nc2C(C#N)C(=O)OCC)C1 (stereo not given)	96	0	93	-	-	0
O=C(CSc1n[nH]c(-c2ccc(S(=O)(=O)N3CCCCC3)cc2)n1)Nc1nccs1	87.1	0	0	0	0	0
O=Nc1c(O)n(Cc2ccc(Cl)cc2)c2ccccc12	90	0	84	0	0	0
Cc1ccccc1Cn1nc(C)c(NC(=O)c2sc3ccccc3c2Cl)c1C	0	0	0	0	0	0
